# Data: PubChem BioAssay (NCI)
# About 83,000 compounds went through this panel and 20% of them were active in at least one assay; those are over-represented in the sample as a whole.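 Treatment: one concentration, 48 hours, 96-well format. Scoring: percent growth, with anything below 10 considered active.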 Unmarked numbers belong to inactive results. Active and inactive are the calls of the source.
# Tested on: IGROV1 ovarian
# Assay: NCI-60 one-dose screen, 48 h (100 = growth as untreated, 0 = no growth, -100 = all killed)
# Conditions: 10 µM unless noted
row,Structure (SMILES),growth
1,CCOC(=O)c1cnn(-c2nc(-c3ccc(F)cc3)c(C#N)c(N3CCOCC3)n2)c1N,102%
2,Cc1c(O)c(=O)ccn1-c1nc2ccccc2s1,109%
3,Nc1ccc(C2=NN(C(=O)c3cc(-c4ccc(Cl)cc4)nc4ccccc34)C(c3ccc(Cl)cc3)C2)cc1 (stereo not drawn),49.2%
4,COc1ccc2nc(-c3ccc(OC)c(OC)c3)cc(-c3nnc(SCC(=O)Nc4ccc(C(C)=O)cc4)o3)c2c1,113%
5,COc1cc(C2=NN(C(C)=O)C(c3cccc(Nc4ccnc5cc(C(F)(F)F)ccc45)c3)C2)cc(OC)c1OC (stereo not drawn),62.4%
6,CC(C)CSc1nc(Nc2ccccc2)c(C#N)c(-c2ccc(F)cc2)n1,1.71% (active)
7,CNc1cccc2c1C(=O)c1cccc(N)c1C2=O,67.5%
8,NC(=O)c1ccc(C2C3=C(CCCC3=O)OC3=C2C(=O)c2ccccc2C3=O)cc1 (stereo not drawn),8.86% (active)
9,C=CCn1c(SCC(=O)Nc2ccc(C(=O)/C=C/c3ccc(Cl)cc3)cc2)nnc1-c1cc(OC)c(OC)c(OC)c1,99.5%
10,C=C1C(=O)O[C@H]2[C@H]1CC/C(C=Nc1c(N)cc(F)cc1Br)=C\CC[C@@]1(C)O[C@@H]21,60.4%
11,COc1cc(-c2csc(NC(=O)Nc3ccc(Cl)cc3)n2)cc(OC)c1OC,42.6%
12,COc1ccc(C(=O)c2cc(OC)c(C)c(OC)c2)cc1OC(=O)CCl,30.7%
13,Nc1c(C(=O)Nc2cccc3ccccc23)sc2nc3c(cc12)COCC3,49.1%
14,CN(C)C(CNc1oc(-c2cccc3ccccc23)nc1C#N)c1ccco1 (stereo not drawn),95.7%
15,Cc1cnc(-c2ccc(-c3ccc(NC(=O)Nc4c(F)cc(F)cc4F)cc3F)c3c2C(=O)NC3)[nH]1,33%
16,COc1ccc(-c2cc(C(=O)N3N=C(c4ccc(N)cc4)CC3c3ccc(OC)cc3)c3cc(OC)ccc3n2)cc1 (stereo not drawn),50.8%
17,COc1cc([C@H](C)c2ccc3ccccc3c2)cc(OC)c1OC,36%
18,O=c1nc(-c2ccccc2)c2cc(-c3ccc(N4CCCC4)nc3)ccc2[nH]1,66.1%

row,Structure (SMILES),growth
1,Cc1cccc2nc3c(n12)C(=O)C(=O)c1ccccc1-3,44.7%
2,CC(=O)Nc1c(C(=O)Nc2ccccc2)sc2nc3c(cc12)C(OC(C)=O)CCC3 (stereo not drawn),109%
3,CCN1CCN(c2ccc(NC(=O)Nc3nc4ccc(-c5ccccc5OC)cc4s3)cc2)CC1,-71.3% (active)
4,Cc1cc(Cl)cc(CN(Cc2ccccc2)Cc2c(O)ccc3ccccc23)c1O,94.7%
5,COC1=CC=CC2(OC)C3(O)CCCc4cccc(c43)N3C(=O)COC132 (stereo not drawn),94.7%
6,C=C1C(=O)O[C@H]2[C@H]1CC/C(COC(=O)N1CCC[C@H]1C(=O)Nc1ccc(OC)c(C(N)=O)c1O)=C\CC[C@@]1(C)O[C@@H]21,14.7%
7,Cc1cc(C)nc(NS(=O)(=O)c2ccc(Nc3ccc4c5c(n(CCCN(C)C)c(=O)c4c3)-c3ccccc3C5=O)cc2)n1,74.2%
8,COc1cc(NC(=O)c2cc(O)c(C/C=C(\C)CCC=C(C)C)c(O)c2)cc2c1O[C@]1(C)CC[C@@H](O)C(C)(C)[C@H]1C2,20%
9,CCCCCCN1C(=O)CN=C1Nc1ccc2cc3ccc(NC4=NCC(=O)N4CCCCCC)cc3nc2c1,53.7%
10,Nc1ccc(C2=NN(C(=O)c3cc(-c4ccc(Cl)cc4)nc4ccccc34)C(c3ccccc3)C2)cc1 (stereo not drawn),50.9%
11,CN(CCC#N)C(=O)Nc1ccccc1,106%
12,C=C(C)[C@@H]1CC[C@]2(C(=O)OCCCC[P+](c3ccccc3)(c3ccccc3)c3ccccc3)CC[C@]3(C)[C@H](CC[C@@H]4[C@@]5(C)CC[C@H](OC(=O)C(Cl)Cl)C(C)(C)[C@@H]5CC[C@]43C)[C@@H]12,-23.3% (active)
13,CSc1cccc(NC(=O)Nc2nc3c(C)cccc3s2)c1,90.2%
14,O=C(O)c1cn(C2CC2)c2cc(N3CCN(Cc4nnc(Nc5ccccc5)o4)CC3)c(F)cc2c1=O,95.9%
15,O=C1CS/C(=N/c2nnc(-c3ccc(O)cc3)s2)N1,107%
16,COc1ccc2c(c1)C1(C(=O)N2)C(C#N)=C(c2ccccc2)Nc2c1c(-c1ccccc1)nn2-c1ccccc1 (stereo not drawn),49.6%
17,CCN1CCC[C@H]1c1cc(O)c2c(c1OC)C[C@H]1C[C@H]3[C@H](N)C(=O)C(C(N)=O)=C(O)[C@@]3(O)C(=O)C1=C2O,-5.97% (active)
18,O=C(/C(=C/c1ccc([N+](=O)[O-])cc1)SCc1ccccc1)c1ccc(Cl)cc1,57%

# Tested on: OVCAR-3 ovarian
# Assay: as above
# Conditions: 10 µM unless noted
row,Structure (SMILES),growth
1,CCOC(=O)c1cnn(-c2nc(-c3ccc(F)cc3)c(C#N)c(N3CCOCC3)n2)c1N,113%
2,Cc1c(O)c(=O)ccn1-c1nc2ccccc2s1,100%
3,Nc1ccc(C2=NN(C(=O)c3cc(-c4ccc(Cl)cc4)nc4ccccc34)C(c3ccc(Cl)cc3)C2)cc1 (stereo not drawn),8.07% (active)
4,COc1ccc2nc(-c3ccc(OC)c(OC)c3)cc(-c3nnc(SCC(=O)Nc4ccc(C(C)=O)cc4)o3)c2c1,111%
5,CNCc1cccc2c1OCCOCCOCCN(CCN1CCOCC1)S(=O)(=O)c1ccc(cc1)-c1cnc(N)c(n1)C(=O)N2,49.4%
6,COc1cc(C2=NN(C(C)=O)C(c3cccc(Nc4ccnc5cc(C(F)(F)F)ccc45)c3)C2)cc(OC)c1OC (stereo not drawn),61.2%
7,CC(C)CSc1nc(Nc2ccccc2)c(C#N)c(-c2ccc(F)cc2)n1,-33.2% (active)
8,CNc1cccc2c1C(=O)c1cccc(N)c1C2=O,32.2%
9,NC(=O)c1ccc(C2C3=C(CCCC3=O)OC3=C2C(=O)c2ccccc2C3=O)cc1 (stereo not drawn),-20.4% (active)
10,C=CCn1c(SCC(=O)Nc2ccc(C(=O)/C=C/c3ccc(Cl)cc3)cc2)nnc1-c1cc(OC)c(OC)c(OC)c1,91.9%
11,C=C1C(=O)O[C@H]2[C@H]1CC/C(C=Nc1c(N)cc(F)cc1Br)=C\CC[C@@]1(C)O[C@@H]21,50.9%
12,COc1cc(-c2csc(NC(=O)Nc3ccc(Cl)cc3)n2)cc(OC)c1OC,19.4%
13,COc1ccc(C(=O)c2cc(OC)c(C)c(OC)c2)cc1OC(=O)CCl,-8.39% (active)
14,Nc1c(C(=O)Nc2cccc3ccccc23)sc2nc3c(cc12)COCC3,19.8%
15,CN(C)C(CNc1oc(-c2cccc3ccccc23)nc1C#N)c1ccco1 (stereo not drawn),96.2%
16,Cc1cnc(-c2ccc(-c3ccc(NC(=O)Nc4c(F)cc(F)cc4F)cc3F)c3c2C(=O)NC3)[nH]1,-34% (active)
17,COc1ccc(-c2cc(C(=O)N3N=C(c4ccc(N)cc4)CC3c3ccc(OC)cc3)c3cc(OC)ccc3n2)cc1 (stereo not drawn),22%
18,COc1cc([C@H](C)c2ccc3ccccc3c2)cc(OC)c1OC,-19.7% (active)
19,O=c1nc(-c2ccccc2)c2cc(-c3ccc(N4CCCC4)nc3)ccc2[nH]1,44.7%

row,Structure (SMILES),growth
1,Cc1cccc2nc3c(n12)C(=O)C(=O)c1ccccc1-3,54%
2,CC(=O)Nc1c(C(=O)Nc2ccccc2)sc2nc3c(cc12)C(OC(C)=O)CCC3 (stereo not drawn),104%
3,CCN1CCN(c2ccc(NC(=O)Nc3nc4ccc(-c5ccccc5OC)cc4s3)cc2)CC1,-90.5% (active)
4,Cc1cc(Cl)cc(CN(Cc2ccccc2)Cc2c(O)ccc3ccccc23)c1O,91.7%
5,COC1=CC=CC2(OC)C3(O)CCCc4cccc(c43)N3C(=O)COC132 (stereo not drawn),109%
6,C=C1C(=O)O[C@H]2[C@H]1CC/C(COC(=O)N1CCC[C@H]1C(=O)Nc1ccc(OC)c(C(N)=O)c1O)=C\CC[C@@]1(C)O[C@@H]21,4.49% (active)
7,Cc1cc(C)nc(NS(=O)(=O)c2ccc(Nc3ccc4c5c(n(CCCN(C)C)c(=O)c4c3)-c3ccccc3C5=O)cc2)n1,83.7%
8,COc1cc(NC(=O)c2cc(O)c(C/C=C(\C)CCC=C(C)C)c(O)c2)cc2c1O[C@]1(C)CC[C@@H](O)C(C)(C)[C@H]1C2,-12.1% (active)
9,CCCCCCN1C(=O)CN=C1Nc1ccc2cc3ccc(NC4=NCC(=O)N4CCCCCC)cc3nc2c1,-35.9% (active)
10,Nc1ccc(C2=NN(C(=O)c3cc(-c4ccc(Cl)cc4)nc4ccccc34)C(c3ccccc3)C2)cc1 (stereo not drawn),3.55% (active)
11,CN(CCC#N)C(=O)Nc1ccccc1,108%
12,C=C(C)[C@@H]1CC[C@]2(C(=O)OCCCC[P+](c3ccccc3)(c3ccccc3)c3ccccc3)CC[C@]3(C)[C@H](CC[C@@H]4[C@@]5(C)CC[C@H](OC(=O)C(Cl)Cl)C(C)(C)[C@@H]5CC[C@]43C)[C@@H]12,-42.7% (active)
13,CSc1cccc(NC(=O)Nc2nc3c(C)cccc3s2)c1,117%
14,O=C(O)c1cn(C2CC2)c2cc(N3CCN(Cc4nnc(Nc5ccccc5)o4)CC3)c(F)cc2c1=O,101%
15,O=C1CS/C(=N/c2nnc(-c3ccc(O)cc3)s2)N1,107%
16,COc1ccc2c(c1)C1(C(=O)N2)C(C#N)=C(c2ccccc2)Nc2c1c(-c1ccccc1)nn2-c1ccccc1 (stereo not drawn),-69.2% (active)
17,CCN1CCC[C@H]1c1cc(O)c2c(c1OC)C[C@H]1C[C@H]3[C@H](N)C(=O)C(C(N)=O)=C(O)[C@@]3(O)C(=O)C1=C2O,2.36% (active)
18,O=C(/C(=C/c1ccc([N+](=O)[O-])cc1)SCc1ccccc1)c1ccc(Cl)cc1,70.6%
